Compound activity as filed in PubChem.
Hits are enriched below; roughly 1.2% of the tested compounds scored in any of these assays.
KCNH2 3.1 block: inhibitors of human KCNH2 3.1 potassium channel isoform | U2OS KCNH2 3.1, thallium flux FluxOr; hits give low values | activity change, % (tested at about 1.8 µM) | 340,000 compounds, 0.95% hits | AID 720553;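 active = maximum activity change below -70%; inconclusive = maximum activity change from -70% to -50%; inactive = maximum activity change above -50%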;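 note: thallium influx rate constant from kinetic fluorescence after stimulation buffer; % is set by controls: 0 for no effect and ±100 for the full control effect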
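Thallium flux read-out: FluxOr dye with Red40 quencher in HBSS/HEPES, 45 min at RT. Rate constants from kinetic reads were normalized to positive and negative DMSO controls. Cells: U2OS virally expressing the 3.1 isoform.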
Tb PFK block: inhibitors of T. brucei phosphofructokinase; O15648; T. brucei PFK, ADP-Glo luminescence; Potency, µM (series often up to 57.5 µM), without a hit: at the highest dose activity, negative = inhibition, actives largely listed as inhibitors; 330,000 compounds, 0.17% hits; AID 485367; active = well fitted inhibition curve with a large enough effect; inconclusive = small, poorly fitted or top-dose-only effect, or effect the other way;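 note: potency is the fitted concentration of half-maximal effect; 0% = uninhibited 1x PFK enzyme wells and -100% = no-enzyme wells; nearly all actives have a fitted effect of over 60% in size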
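1.25 nM PFK with 0.5 mM F6P and 0.1 mM ATP in 0.1 M TEA pH 8.0, 5 mM MgCl2, incubated 45 min at room temperature; ADP measured by ADP-Glo luminescence; compounds titrated up to 57 uM.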
hERG WT inh: inhibitors of human wildtype KCNH2 potassium channel | AID 720551 | U2OS, BacMam KCNH2, thallium flux FluxOr; hits give low values | 340,000 compounds, 0.37% hits | Q12809 | activity change, % at 1.84 µM;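 active = maximum activity change below -70%; inconclusive = maximum activity change between -70% and -50%; inactive = maximum activity change above -50%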; note: % is set by controls: 0 for no effect and ±100 for the full control effect
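U2OS cells transduced with wild-type KCNH2 virus are loaded with FluxOr dye for 45 min, and thallium flux is measured in kinetic reads before and after stimulation buffer. Rate constants are normalized to DMSO controls.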
TSG101-PTAP inh: blocks PTAP/TSG101 interaction to inhibit HIV-1 budding; Q99816; 340,000 tested, under 10 active; Potency, µM (series often up to 115 µM), for the others: at the highest dose activity change, negative = inhibition, actives largely listed as inhibitors; Fluorescence polarization, FITC-PTAP peptide / Tsg101 binding; active = well fitted inhibition curve with a large enough effect in the main read-out, with a control signal flat, not every such curve was filed as active; inconclusive = small, poorly fitted or top-dose-only effect, or effect the other way, or a change in a side signal; inactive = no such curve, though single readings can be large or run the other way; note: potency is the fitted concentration of half-maximal effect; % of control where 0% means no effect
Target sequence (Q99816 whole entry, looked up): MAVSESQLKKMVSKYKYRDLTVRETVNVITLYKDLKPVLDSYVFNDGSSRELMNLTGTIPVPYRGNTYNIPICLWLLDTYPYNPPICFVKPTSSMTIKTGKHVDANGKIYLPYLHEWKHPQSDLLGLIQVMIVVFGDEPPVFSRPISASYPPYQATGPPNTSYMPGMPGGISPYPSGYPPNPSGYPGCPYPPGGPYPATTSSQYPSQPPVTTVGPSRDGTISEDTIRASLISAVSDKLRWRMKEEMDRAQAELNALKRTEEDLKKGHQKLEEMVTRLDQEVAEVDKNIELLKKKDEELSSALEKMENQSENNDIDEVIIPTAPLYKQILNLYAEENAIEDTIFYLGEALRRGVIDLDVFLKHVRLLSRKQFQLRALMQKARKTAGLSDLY
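Steps: Tsg101 binding domain dispensed (10 uM final), compounds pinned in DMSO, FITC-labeled PTAP-motif peptide added (50 nM final); after 20 min binding at room temperature, polarization measured.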
The depositor's hits bear a star; ? = inconclusive; nt = not tested or not shown.

SMILES | KCNH2 3.1 block | Tb PFK block | hERG WT inh | TSG101-PTAP inh
O=C(NC1CCCC1)C(c1ccc(F)cc1)N(C(=O)c1csnn1)C1CC1 (stereo not drawn) | 1 | 1% | -13 | 1%
CCOC(=O)c1nn(-c2ccc(F)cc2)cc1O | -7 | 2% | 4 | 1%
CCOC(=O)c1c(C)nc2c(C)cccn12 | -20 | 1% | -4 | -1%
N#CC1=C(N)NC(SCc2ccc(Br)cc2)=C(C#N)C12CCCCC2 | -12 | -1% | 0 | 1%
CSC(=NC#N)N1CCN(c2ccc([N+](=O)[O-])cc2)CC1 | -79* | -33% | 14 | 4%
O=[N+]([O-])c1ccc(N2CCN(S(=O)(=O)c3ccccc3)CC2)cc1 | -84* | -1% | -80* | -2%
O=C(c1cc(-c2cccc(O)c2)on1)N1CCCCC1 | 3 | -3% | -2 | -6%
Cc1ccc(NC(=O)c2ncn(CCCN3CCN(Cc4cccc5ccccc45)CC3)n2)cc1C | -72* | nt | -12 | -4%
CC(C)CN(C(=O)c1ccc(Br)o1)C1CCS(=O)(=O)C1 (stereo not drawn) | -7 | -3% | -1 | -2%
CCc1cccc(CC)c1-n1c(SCC(=O)N2CCc3ccccc32)nc(O)cc1=O | 2 | 4% | -8 | -4%
CN(C)c1ccc(C(=O)Nc2ccc(S(=O)(=O)Nc3nccs3)cc2)cc1 | -7 | 3% | 1 | -3%
O=C(COC(=O)CCC(NC(=O)OCc1ccccc1)C(=O)OCC(=O)Nc1ccccc1)Nc1ccccc1 (stereo not drawn) | -24 | -4% | 17 | -1%
COc1cc(CNCCc2c[nH]c3ccccc23)ccc1OCc1ccc(F)cc1 | -88* | -2% | -20 | -1%
COc1ccc(-c2ccnc3c(Br)c(C)nn23)cc1 | -3 | -5% | 6 | -5%
C=C1C(O)[C@@H]2O[C@]3(CC[C@H](/C=C/C(C)[C@@H]4CC(C)=CC5(O[C@H](C[C@@](C)(O)CO)CCC5O)O4)O3)CC[C@H]2O[C@@H]1C(O)CC(C)[C@H]1OC2(CCCCO2)CCC1C (stereo partly drawn) | 4 | -4% | -13 | -1%
COc1cc(C(=O)N(CCc2ccccc2)C2=CC3CCC(C2)N3C)cc(OC)c1OC (stereo not drawn) | 1 | -6% | 1 | -8%
Cn1c(CN2CCCCC2)nc2cc([N+](=O)[O-])ccc21 | -185* | 9% | 12 | 0%
COc1ccc2[nH]c(=O)c(-c3nnn(-c4ccc(Cl)nc4)n3)cc2c1 | -99* | nt | -2 | -1%
COc1cccc(NC(=O)c2cc3ccccc3oc2=O)c1 | -12 | -6% | -76* | 0%
O=C(OCc1ccc([N+](=O)[O-])cc1)c1cc([N+](=O)[O-])ccc1N1CCOCC1 | -89* | 18% | -106* | -3%
CCOC(=O)C1(CC2CC2)CCN(Cc2ccc(OC)cc2F)CC1 | -108* | -4% | 17 | 0%
COc1ccc(O)c(-c2[nH]ncc2C(=O)c2cccc(C)c2)c1 | -109* | 0% | 26 | -2%
CC(/C=N/NC(=O)C(O)c1ccccc1)=C\c1ccccc1 (stereo not drawn) | -169* | 0% | -13 | -7%
Cc1cc(C)cc(C(=O)N(CCc2ccccc2)C2CC3CCC(C2)N3C)c1 (stereo not drawn) | -88* | 0% | -8 | -1%
COc1cccc(-c2nnc(-c3ccccc3NC(=O)c3ccc(C(C)(C)C)cc3)o2)c1 | 3 | -2% | 3 | -1%
SMILES | KCNH2 3.1 block | Tb PFK block | hERG WT inh | TSG101-PTAP inh
CNC(=O)c1cn(-c2ccc(Cl)cc2)c(=O)c2ccccc12 | 3 | -1% | 2 | -3%
COc1ccc2[nH]c(C(=O)N3CCC(n4nccc4NC(=O)C4CC4)CC3)c(C)c2c1 | 0 | 3% | -2 | -4%
O=[N+]([O-])c1ccc(CN2CCCCCC2)cc1 | -6 | 0% | 14 | -1%
CSCCC(NC(=O)c1ccccc1Br)C(=O)N1CCN(C(C)=O)CC1 (stereo not drawn) | -2 | 0% | -3 | -4%
c1ccc(CN2CCN(c3nc(NCc4ccco4)c4ccccc4n3)CC2)cc1 | -108* | 0% | -48 | -2%
O=C1C=CC(=O)N1N(c1ccccc1)c1ccccc1 | 3 | -2% | 2 | -4%
